Compound activity from PubChem BioAssay.
This is a sample that favours compounds with a hit; in the whole collection about 12% have one here.
hDAT+cocaine – changed hDAT dopamine uptake under cocaine IC80, either direction, primary screen, cocaine antagonist project, cell-based, LLC-PK1 hDAT, [14C]-dopamine uptake, MLSMR. LLC-PK1 hDAT cells, [14C]-dopamine uptake with cocaine IC80; actives deviate in either direction. B-score at 10 µM. hit rate 1.3% among 110,000;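 active = Z score or B-score, a plate-position-corrected score, falls beyond the plate's 99.7% confidence bounds, in either direction; inactive = both scores lie inside the 99.7% bounds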;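 note: scored against the spread of the other compound wells on the same plate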
PostGolgi yeast – phenotypic screen on post-Golgi transport, primary screen | post-Golgi transport phenotypic cell assay | inhibition, % at 10 µM | hit rate 0.9% among 98,000;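 note: yeast cells grown in 1536-well plates; yeast grown about 18 h at 30C before absorbance read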
D1 allo mod – D1 CRE-luciferase signal change, two-sided – cell-based, HEK293 D1, dopamine EC30, D1 allosteric modulator project, primary screen; dopamine EC30 potentiation; actives deviate in either direction; B-score at 10 µM; hit rate 5.9% among 58,000; D(1A) dopamine receptor (Homo sapiens), P21728;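 active = luminescence count or its row- and column-corrected plate score outside the 99.7% band of the plate's sample wells, on either side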
Cav3 T inh – Cav3.2 calcium influx blockers – cell-based, Fluo-4 calcium fluorescence, FDSS, MLSMR library, primary screen; Voltage-dependent T-type calcium channel subunit alpha-1H (Homo sapiens), O95180; Cav3.2-expressing cells; active compounds read low; B-score at 10 µM; hit rate 4% among 100,000; AID 449739, 2010;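 active = single-dose well whose peak fluorescence ratio is a statistical outlier from its plate by either plate-standardised score or position-corrected B-score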
Target sequence (O95180 whole entry, looked up): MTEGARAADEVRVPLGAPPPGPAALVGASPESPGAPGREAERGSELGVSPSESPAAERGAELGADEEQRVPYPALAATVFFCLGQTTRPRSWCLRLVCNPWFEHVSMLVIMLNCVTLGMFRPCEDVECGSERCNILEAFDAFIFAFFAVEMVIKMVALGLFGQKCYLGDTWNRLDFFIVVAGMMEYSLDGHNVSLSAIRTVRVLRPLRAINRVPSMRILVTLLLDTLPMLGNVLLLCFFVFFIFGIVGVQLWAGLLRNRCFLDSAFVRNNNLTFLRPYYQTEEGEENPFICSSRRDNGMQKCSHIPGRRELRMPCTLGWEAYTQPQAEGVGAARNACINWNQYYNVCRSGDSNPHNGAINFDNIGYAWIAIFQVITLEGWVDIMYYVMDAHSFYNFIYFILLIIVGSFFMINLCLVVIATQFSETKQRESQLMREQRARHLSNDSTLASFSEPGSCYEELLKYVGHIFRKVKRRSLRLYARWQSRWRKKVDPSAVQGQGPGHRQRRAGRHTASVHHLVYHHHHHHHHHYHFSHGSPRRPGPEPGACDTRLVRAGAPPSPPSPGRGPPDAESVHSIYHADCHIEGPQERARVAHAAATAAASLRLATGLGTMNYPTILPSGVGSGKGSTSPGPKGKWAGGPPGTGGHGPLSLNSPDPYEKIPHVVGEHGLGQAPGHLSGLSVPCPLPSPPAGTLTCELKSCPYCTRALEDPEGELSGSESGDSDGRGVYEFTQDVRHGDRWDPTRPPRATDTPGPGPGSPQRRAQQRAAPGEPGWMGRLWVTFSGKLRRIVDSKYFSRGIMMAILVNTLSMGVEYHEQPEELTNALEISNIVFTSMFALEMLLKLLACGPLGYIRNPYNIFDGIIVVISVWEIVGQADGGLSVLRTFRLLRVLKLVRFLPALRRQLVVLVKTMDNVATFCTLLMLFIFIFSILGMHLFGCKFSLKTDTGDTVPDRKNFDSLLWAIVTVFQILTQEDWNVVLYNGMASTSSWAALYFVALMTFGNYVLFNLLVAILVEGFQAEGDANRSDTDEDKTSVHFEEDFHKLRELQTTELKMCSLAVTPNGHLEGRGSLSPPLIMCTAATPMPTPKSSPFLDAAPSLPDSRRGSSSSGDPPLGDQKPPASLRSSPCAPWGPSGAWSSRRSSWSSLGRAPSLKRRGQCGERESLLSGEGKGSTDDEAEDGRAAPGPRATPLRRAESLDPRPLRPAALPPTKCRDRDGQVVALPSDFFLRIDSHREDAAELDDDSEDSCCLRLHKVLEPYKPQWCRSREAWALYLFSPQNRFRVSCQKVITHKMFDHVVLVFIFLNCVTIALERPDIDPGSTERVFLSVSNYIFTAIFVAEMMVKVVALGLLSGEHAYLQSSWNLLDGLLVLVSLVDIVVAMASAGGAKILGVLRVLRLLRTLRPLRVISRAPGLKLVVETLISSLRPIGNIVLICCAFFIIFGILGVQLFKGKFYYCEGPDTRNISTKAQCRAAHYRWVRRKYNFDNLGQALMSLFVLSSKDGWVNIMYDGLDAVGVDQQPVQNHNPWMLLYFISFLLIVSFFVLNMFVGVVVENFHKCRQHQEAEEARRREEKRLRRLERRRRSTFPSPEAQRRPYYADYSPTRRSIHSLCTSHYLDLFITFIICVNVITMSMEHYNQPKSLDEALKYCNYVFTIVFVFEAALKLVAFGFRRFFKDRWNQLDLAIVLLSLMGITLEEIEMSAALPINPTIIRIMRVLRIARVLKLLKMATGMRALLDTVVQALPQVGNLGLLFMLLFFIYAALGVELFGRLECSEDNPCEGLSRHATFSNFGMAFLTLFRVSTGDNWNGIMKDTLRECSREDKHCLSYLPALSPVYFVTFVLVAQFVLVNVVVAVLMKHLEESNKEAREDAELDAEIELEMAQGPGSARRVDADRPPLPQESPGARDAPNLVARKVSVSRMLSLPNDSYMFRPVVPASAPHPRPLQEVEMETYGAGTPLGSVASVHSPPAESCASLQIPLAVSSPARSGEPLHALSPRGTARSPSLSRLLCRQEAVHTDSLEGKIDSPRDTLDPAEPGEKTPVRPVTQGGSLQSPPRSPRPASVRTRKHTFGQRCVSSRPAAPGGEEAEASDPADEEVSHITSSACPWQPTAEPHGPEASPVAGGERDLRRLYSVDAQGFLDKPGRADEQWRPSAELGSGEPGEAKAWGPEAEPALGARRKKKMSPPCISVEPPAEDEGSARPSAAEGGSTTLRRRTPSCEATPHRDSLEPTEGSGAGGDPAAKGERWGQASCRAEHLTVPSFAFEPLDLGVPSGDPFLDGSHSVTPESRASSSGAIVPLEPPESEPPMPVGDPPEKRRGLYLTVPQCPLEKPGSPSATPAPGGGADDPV
PLAP activator – PLAP enzyme activators, biochemical, luminescence, HTS; Alkaline phosphatase, placental type (Homo sapiens), P05187; purified PLAP enzyme, luminescent substrate read-out; active compounds read high; AID 696, 2007; hit rate 1.2% among 96,000; activation fold at 20 µM; in the data active = activation fold above about 2
PostGolgi ctrl – growth inhibition of yeast control strain, primary screen, counter-screen for post-Golgi transport modulator project. efflux-deficient yeast background strain, growth absorbance A615, 16 h. inhibition, % at 10 µM. hit rate 5% among 98,000
D1 mod confirm – D1 receptor positive allosteric modulators, retest, confirmation, cell-based, HEK293 D1, CRE-luciferase, duplicate | hit rate 88% among 2,200 | luminescence at 10 µM | dopamine EC30 potentiation; active compounds read high | shares compounds with D1 allo mod;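 active = luminescence in either of two replicates above the same-plate mean plus 3 SD of the low-dose dopamine control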
D1 ag no DA – D1 receptor agonism without dopamine, confirmation, mechanism study for D1 allosteric modulator project, cell-based, HEK293 D1, CRE-luciferase, secondary assay 1; shares compounds with D1 allo mod; luminescence, no dopamine; active compounds read high; AID 646, 2007; hit rate 0.8% among 1,900; luminescence at 10 µM; in the data active = luminescence above about 3900
Isoprot counter – alters isoproterenol CRE-luciferase response in HEK293 cells; AID 647; HEK293 D1 CRE-luciferase, isoproterenol EC30 counter-screen; calls only at 10 µM; hit rate 63% among 2,200; shares compounds with D1 allo mod;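 active = luminescence in either replicate above plate mean of wells with a partly effective reference agonist dose plus 3 SD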;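 note: isoproterenol raises cAMP through native beta-adrenoceptor Gs so signal bypasses D1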
* marks the source's active call; other numbers are inactive results; i = inactive; / = no result shown; + = active, no number. Cut-off read from the data, not from the text of the source, unless noted: active = inhibition above about 30%; inactive = the rest.

SMILES | hDAT+cocaine | PostGolgi yeast | D1 allo mod | Cav3 T inh | PLAP activator | PostGolgi ctrl | D1 mod confirm | D1 ag no DA | Isoprot counter
C=CCn1c(SCC(=O)NC2CCCC2)nc2scc(-c3ccco3)c2c1=O | 0.54 | 9 | 0.98 | -1.4 | 1.3 | -2 | / | / | /
OC[C@H]1O[C@@H](n2cnc3c(NC4CCCC4)ncnc32)[C@H](O)[C@@H]1O | 0.68 | / | 5.5* | -0.32 | / | / | 7504* | 2116 | +
Fc1ccc(-c2nn3c(C4COc5ccccc5O4)nnc3s2)cc1 (stereo not drawn) | / | 0 | 3.8* | / | 0.9 | 21 | 14388* | 1980 | +
CCC1Oc2ccc(C)cc2N(CC(=O)NCCN2C(C)CCCC2C)C1=O (stereo not drawn) | -1.1 | 8 | 5* | 1.1 | 1.2 | -7 | 4656 | 1552 | i
CCc1ccc(-c2nc(CN3CCCC(C(=O)O)C3)c(C)o2)cc1 (stereo not drawn) | -1.3 | -11 | -0.054 | 0.58 | 1.3 | 8 | / | / | /
O=C(O)CCCC(=O)Nc1ccccc1Br | -0.049 | 3 | 7.2* | / | 0.9 | 6 | 4184 | / | i
CCC1(C)Cc2c(c(=O)n(-c3ccccc3)c3ncnc(N)c23)CO1 (stereo not drawn) | -0.26 | 10 | 5.5* | 0.55 | 0.8 | 2 | 10848* | / | i
CSc1nc2c(c(=O)n1-c1ccccc1)SCC2 | -0.026 | 3 | 2.7* | 0.54 | 0.9 | 13 | 11540* | 1796 | i
CC(=O)Nc1c(C(=O)C2CC2)oc2ccccc12 | -0.77 | -1 | 8.3* | 0.3 | 0.8 | 0 | 13456* | 1564 | +
CC(=O)Nc1ccc(C2NC(=O)c3ccccc3O2)cc1 (stereo not drawn) | -0.018 | 22 | 3.1* | -0.065 | 0.9 | -6 | 4184 | 1712 | i
COc1ccccc1N1CCN(C/C(O)=C(\C#N)c2nc(-c3ccccc3)cs2)CC1 | 0.47 | -3 | -0.35 | -0.98 | 1.3 | -10 | / | / | /
N#Cc1c(N)n(C2CCCCC2)c2nc3ccccc3nc12 | 0.16 | 1 | 3.3* | 0.57 | 1 | 14 | 10836* | 1704 | +
Cc1ccccc1NC(=O)c1cc(S(=O)(=O)c2ccccc2)ccc1Cl | -0.022 | 8 | / | -1.8 | 0.9 | 25 | / | / | /
COc1cc(Br)cc(-c2nc3c(c(=O)[nH]c(=O)n3Cc3ccccc3)n2C)c1O | 0.096 | 2 | 8.2* | -1.2 | 1.3 | 17 | 26460* | 1556 | +
CCOC(=O)C1=C(C)NC(=O)NC1c1ccc(NC(C)=O)cc1 (stereo not drawn) | -0.19 | 4 | -1.4 | 0.078 | 1 | 7 | / | / | /
Cc1ccccc1C(=O)/C=C1\NC(=O)CS1 | 1.1 | 11 | -0.58 | 0.47 | 1.1 | 5 | / | / | /
CC(=O)N1CCN(c2ccc(NC(=O)C(C)Oc3ccc(Cl)cc3Cl)cc2)CC1 (stereo not drawn) | -0.81 | 1 | / | 0.75 | 1.6 | 9 | / | / | /
COc1cccc(-c2cc(C(F)(F)F)n3nc(N)nc3n2)c1 | 0.036 | -5 | 7.3* | 0.35 | 0.8 | -3 | 15000* | 1596 | +
CCN1CCCC1CNC(=O)c1nn(-c2ccc(C)cc2)c(=O)c2c1c1ccccc1n2C (stereo not drawn) | / | / | -1.8 | / | / | / | / | / | /
COC(=O)c1ccc(C23CC4(C2)[C@H](CN(C)[C@@H]4c2ccccc2)C3c2ccc(Cl)nc2)cc1 (stereo partly drawn) | -0.76 | / | / | -0.14 | / | / | / | / | /
COc1cc2c(cc1OC)C(C(=O)Nc1ccc3c(c1)OCCO3)C1c3ccccc3CCN1C2=O (stereo not drawn) | 1.2 | 13 | 4.1* | -0.042 | / | 7 | 6868* | 1804 | i
c1ccc2c(c1)nc(NCC1CCCO1)c1nnnn12 (stereo not drawn) | 0.018 | 5 | 2.9* | -1.1 | / | 15 | 9992* | 1484 | i
O=C(OC(C(=O)NCC1CCCO1)c1ccccn1)c1cccs1 (stereo not drawn) | 0.46 | -1 | 0.042 | 0.23 | 0.9 | -2 | / | / | /
